Results on 33 targets are retold here after the supplement of paper PMC10849652.

About 8,800 targets were measured; listed, in parts, are those with a hit and a random draw of the rest. About 0.5% of all pairs of compound and target were hits.

Sequence of UniProt O15541 (O15541 whole entry, looked up): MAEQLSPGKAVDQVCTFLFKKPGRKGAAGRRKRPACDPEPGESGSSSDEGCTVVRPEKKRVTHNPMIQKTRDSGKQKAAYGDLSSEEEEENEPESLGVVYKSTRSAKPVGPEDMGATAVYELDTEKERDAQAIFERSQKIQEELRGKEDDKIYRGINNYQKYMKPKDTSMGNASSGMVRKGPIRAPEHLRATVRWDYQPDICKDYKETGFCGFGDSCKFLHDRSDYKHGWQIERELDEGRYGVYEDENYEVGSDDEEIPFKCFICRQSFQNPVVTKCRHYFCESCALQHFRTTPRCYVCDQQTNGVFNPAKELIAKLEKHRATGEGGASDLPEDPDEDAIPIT
Sequence of UniProt Q9HBH5 (Q9HBH5 whole entry, looked up): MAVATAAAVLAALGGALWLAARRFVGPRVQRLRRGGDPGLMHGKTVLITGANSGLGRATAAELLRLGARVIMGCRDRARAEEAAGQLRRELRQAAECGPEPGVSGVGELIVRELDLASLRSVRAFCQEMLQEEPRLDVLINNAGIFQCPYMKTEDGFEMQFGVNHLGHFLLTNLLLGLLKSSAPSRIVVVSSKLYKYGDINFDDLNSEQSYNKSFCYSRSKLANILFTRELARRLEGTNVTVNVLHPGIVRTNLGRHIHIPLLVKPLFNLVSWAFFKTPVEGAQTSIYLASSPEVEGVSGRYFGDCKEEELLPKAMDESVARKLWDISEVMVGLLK
Sequence of UniProt P35250 (P35250 whole entry, looked up): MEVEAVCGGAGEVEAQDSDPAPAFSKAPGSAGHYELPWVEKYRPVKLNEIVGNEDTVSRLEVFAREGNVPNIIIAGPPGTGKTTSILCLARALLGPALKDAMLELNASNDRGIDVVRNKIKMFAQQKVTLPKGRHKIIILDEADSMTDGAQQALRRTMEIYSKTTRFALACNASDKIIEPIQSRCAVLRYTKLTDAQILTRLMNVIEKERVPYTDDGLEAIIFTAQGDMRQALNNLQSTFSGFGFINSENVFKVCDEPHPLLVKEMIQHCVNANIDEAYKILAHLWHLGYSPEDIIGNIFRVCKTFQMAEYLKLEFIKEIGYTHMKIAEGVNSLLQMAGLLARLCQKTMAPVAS
Sequence of UniProt Q7L523 (Q7L523 whole entry, looked up): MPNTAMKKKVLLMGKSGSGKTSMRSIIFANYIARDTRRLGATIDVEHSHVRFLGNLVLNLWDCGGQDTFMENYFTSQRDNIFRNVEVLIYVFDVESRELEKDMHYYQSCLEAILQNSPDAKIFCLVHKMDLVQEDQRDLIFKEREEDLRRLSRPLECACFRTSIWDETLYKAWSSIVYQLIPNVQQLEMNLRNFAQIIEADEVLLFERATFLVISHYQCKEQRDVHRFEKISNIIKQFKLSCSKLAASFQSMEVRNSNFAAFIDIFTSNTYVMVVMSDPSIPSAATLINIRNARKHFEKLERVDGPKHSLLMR
Sequence of UniProt Q8WWV3 (Q8WWV3 whole entry, looked up): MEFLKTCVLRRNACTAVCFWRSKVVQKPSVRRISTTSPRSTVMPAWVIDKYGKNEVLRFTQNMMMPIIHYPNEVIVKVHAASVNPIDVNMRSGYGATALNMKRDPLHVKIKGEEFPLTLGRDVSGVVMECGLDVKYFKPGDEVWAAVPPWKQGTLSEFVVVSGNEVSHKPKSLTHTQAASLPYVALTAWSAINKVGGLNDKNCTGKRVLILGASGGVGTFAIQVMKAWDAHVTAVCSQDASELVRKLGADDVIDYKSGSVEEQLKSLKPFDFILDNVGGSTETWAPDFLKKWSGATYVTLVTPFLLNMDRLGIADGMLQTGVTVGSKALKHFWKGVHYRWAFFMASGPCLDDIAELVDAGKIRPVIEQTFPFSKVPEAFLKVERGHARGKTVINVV
Sequence of UniProt O95248 (O95248 whole entry, looked up): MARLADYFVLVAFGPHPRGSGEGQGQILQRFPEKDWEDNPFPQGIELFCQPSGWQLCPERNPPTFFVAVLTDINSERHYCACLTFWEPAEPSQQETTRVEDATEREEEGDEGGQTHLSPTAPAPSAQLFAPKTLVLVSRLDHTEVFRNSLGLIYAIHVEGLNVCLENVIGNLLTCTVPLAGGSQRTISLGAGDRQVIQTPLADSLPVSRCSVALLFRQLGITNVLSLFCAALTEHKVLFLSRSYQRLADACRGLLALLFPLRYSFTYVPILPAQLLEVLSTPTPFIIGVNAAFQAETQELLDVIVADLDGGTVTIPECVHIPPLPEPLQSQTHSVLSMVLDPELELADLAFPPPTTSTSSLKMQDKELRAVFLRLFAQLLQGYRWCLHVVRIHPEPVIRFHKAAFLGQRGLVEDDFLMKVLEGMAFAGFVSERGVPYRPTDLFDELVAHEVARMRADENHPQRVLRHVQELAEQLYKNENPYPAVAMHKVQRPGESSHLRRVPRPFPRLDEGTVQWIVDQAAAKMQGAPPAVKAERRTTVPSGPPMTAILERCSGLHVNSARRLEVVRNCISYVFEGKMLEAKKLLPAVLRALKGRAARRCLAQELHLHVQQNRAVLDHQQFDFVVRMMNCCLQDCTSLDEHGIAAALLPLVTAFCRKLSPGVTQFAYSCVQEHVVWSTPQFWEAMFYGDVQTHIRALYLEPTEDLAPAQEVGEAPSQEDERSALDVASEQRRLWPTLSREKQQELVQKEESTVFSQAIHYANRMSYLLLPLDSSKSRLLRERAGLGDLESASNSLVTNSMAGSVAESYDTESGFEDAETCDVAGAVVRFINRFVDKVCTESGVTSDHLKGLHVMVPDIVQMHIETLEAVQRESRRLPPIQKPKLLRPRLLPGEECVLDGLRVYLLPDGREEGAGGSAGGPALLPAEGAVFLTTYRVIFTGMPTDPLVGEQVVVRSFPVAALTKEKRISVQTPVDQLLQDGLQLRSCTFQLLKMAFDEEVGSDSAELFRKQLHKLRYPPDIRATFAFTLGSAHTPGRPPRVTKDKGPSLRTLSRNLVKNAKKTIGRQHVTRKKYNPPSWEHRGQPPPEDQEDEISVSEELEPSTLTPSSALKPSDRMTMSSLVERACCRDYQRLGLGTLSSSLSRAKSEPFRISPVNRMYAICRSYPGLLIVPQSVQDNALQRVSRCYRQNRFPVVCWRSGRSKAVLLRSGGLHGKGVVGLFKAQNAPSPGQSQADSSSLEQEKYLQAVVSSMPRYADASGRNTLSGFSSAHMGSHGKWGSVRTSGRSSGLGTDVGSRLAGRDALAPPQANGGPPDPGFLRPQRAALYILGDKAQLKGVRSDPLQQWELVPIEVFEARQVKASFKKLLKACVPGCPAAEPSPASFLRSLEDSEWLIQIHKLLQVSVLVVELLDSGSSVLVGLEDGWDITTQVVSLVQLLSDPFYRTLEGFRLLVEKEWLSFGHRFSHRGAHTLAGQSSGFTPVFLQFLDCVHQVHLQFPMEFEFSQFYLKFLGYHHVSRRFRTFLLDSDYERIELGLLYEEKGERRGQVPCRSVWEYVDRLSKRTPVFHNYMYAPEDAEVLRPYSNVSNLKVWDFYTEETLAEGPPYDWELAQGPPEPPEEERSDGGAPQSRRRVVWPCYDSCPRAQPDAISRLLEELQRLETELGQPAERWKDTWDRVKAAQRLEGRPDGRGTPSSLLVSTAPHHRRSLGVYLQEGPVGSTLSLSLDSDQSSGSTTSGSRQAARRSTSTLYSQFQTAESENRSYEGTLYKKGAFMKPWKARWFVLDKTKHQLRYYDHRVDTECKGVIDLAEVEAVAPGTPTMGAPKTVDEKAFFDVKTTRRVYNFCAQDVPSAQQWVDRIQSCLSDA
Sequence of UniProt Q00765 (Q00765 whole entry, looked up): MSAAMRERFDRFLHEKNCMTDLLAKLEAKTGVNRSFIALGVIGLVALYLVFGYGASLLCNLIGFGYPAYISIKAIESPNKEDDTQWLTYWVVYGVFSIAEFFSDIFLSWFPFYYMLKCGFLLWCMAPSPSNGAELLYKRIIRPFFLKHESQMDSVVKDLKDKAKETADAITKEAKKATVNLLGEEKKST
Sequence of UniProt Q9NR31 (Q9NR31 whole entry, looked up): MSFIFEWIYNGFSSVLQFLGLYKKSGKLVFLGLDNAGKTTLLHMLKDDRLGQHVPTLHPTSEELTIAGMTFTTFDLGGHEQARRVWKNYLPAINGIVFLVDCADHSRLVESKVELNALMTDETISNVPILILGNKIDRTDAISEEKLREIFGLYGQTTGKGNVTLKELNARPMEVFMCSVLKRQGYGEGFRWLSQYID
Sequence of UniProt O94762 (O94762 whole entry, looked up): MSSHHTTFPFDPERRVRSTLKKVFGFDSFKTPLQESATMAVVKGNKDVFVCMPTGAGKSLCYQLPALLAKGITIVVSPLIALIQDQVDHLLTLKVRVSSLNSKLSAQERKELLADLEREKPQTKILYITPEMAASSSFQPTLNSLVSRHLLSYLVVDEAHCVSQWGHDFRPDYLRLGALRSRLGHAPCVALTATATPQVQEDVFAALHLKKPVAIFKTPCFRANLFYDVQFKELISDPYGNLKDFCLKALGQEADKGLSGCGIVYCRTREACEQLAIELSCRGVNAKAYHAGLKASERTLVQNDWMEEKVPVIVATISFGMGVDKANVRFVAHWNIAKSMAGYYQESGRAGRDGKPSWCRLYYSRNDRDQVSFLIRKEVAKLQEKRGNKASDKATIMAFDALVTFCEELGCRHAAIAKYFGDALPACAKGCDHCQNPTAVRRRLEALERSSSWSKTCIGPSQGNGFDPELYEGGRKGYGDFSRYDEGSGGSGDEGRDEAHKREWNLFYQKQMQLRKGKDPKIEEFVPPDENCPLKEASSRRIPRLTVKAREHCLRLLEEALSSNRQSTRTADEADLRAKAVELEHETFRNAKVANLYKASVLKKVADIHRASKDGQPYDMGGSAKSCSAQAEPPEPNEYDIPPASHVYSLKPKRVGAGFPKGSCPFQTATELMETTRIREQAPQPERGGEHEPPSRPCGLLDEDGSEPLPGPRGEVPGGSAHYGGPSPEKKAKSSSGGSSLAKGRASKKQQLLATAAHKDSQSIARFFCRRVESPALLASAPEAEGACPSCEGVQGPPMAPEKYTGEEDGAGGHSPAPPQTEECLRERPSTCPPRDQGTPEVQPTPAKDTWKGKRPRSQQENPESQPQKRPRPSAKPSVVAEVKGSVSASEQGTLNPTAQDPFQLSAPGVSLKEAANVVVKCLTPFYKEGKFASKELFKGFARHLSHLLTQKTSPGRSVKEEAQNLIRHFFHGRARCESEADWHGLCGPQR

Compound in the test: Cc1ncc(-c2ccnc(Nc3ccc(S(C)(=O)=O)cc3)n2)n1C(C)C
Put plainly: log2 fold change, soluble protein after heating vs DMSO (PISA); higher = thermal stabilisation; K562 lysate, 10 uM; active = over 0.2 and 3.5 SD of the protein, either way, in both replicates (recomputed). Summed up: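 K562 pellets were dounce-homogenised in PBS pH 7.4 containing 1 mM MgCl2, and the crude extract, at 1 mg/mL protein, was exposed to 10 μM compound for 30 min. Aliquots were heated for 3 min across 48°C-58°C, pooled, brought to 0.5% NP-40 at 4°C and spun at 21,000xg for 90 min, with the supernatant taken as soluble protein. TMTpro 16plex LC-MS/MS with equalised channel sums quantified that protein. Values are log-two fold changes in thermal stability relative to solvent controls, taken from duplicates.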
Consider RTN4IP1 (UniProt Q8WWV3), for which the log2 fold change was -0.259 (inactive).
The value for SATB2 (UniProt Q9UPW6) was -0.005 (inactive); that for RRAGA (UniProt Q7L523) was -0.065 (inactive); that for RFC2 (UniProt P35250) was -0.012 (inactive).
The value for SASS6 (UniProt Q6UVJ0) was 0.017 (inactive); that for SEC16A isoform 5 (UniProt O15027) was 0.006 (inactive).
The result for SEH1L isoform 1 (UniProt Q96EE3) reads 0.006 (inactive); that for RECQL5 (UniProt O94762), 0.011 (inactive).
Take SAR1A (UniProt Q9NR31): the log2 fold change was -0.009 (inactive).
The value for RAP1GAP isoform 4 (UniProt P47736) was 0.017 (inactive).
The result for RNASEL (UniProt Q05823) reads -0.013 (inactive); that for RIOK3 (UniProt O14730), -0.076 (inactive); that for RRM1 (UniProt P23921), 0.001 (inactive).
The value for RBBP8 isoform 2 (UniProt Q99708) was 0.081 (inactive); that for REEP5 (UniProt Q00765) was 0.003 (inactive).
As for RAB21 (UniProt Q9UL25), the log2 fold change was -0.017 (inactive).
The result for RDH14 (UniProt Q9HBH5) reads 0.004 (inactive); that for SDHA (UniProt P31040), 0.004 (inactive).
The result for RABL3 (UniProt Q5HYI8) reads -0.051 (inactive); that for RBMX (UniProt P38159), -0.052 (inactive); that for RNASEH2B (UniProt Q5TBB1), -0.001 (inactive).
The value for RAC2 (UniProt P15153) was 0.015 (inactive).
RPS6KA3 (UniProt P51812): the log2 fold change was 0.039 (inactive).
The value for RNF113A (UniProt O15541) was 0.007 (inactive); that for RCOR1 (UniProt Q9UKL0) was 0.009 (inactive).
The result for RBM4 (UniProt Q9BWF3) reads 0.029 (inactive).
The value for SBF1 isoform 4 (UniProt O95248) was -0.046 (inactive).
With RBSN (UniProt Q9H1K0), the log2 fold change is 0.034 (inactive).
The result for RAPGEF2, A0A2R8YGD3 reads -0.036 (inactive).
The result for RBBP7 (UniProt Q16576) reads 0.007 (inactive); that for S100A11 (UniProt P31949), 0.056 (inactive).
The result for RPN2 (UniProt P04844) reads -0.013 (inactive); that for RXRB isoform 3 (UniProt P28702), 0.001 (inactive).
